Experimental data from PubChem BioAssay (NCATS).
“And” between values parts separate entries of the source, which are not always exact repeats. Identical values can stand only once. Results filed as inconclusive are left out. The source made the active and inactive calls. The call rests on the fitted dose curve; in most records, active means well fitted curve in the direction sought with a large enough effect; inconclusive means small, poorly fitted or top-dose-only effect, or another doubt; inactive means no such curve, though single readings can be large; an effect the other way counts as inactive or inconclusive.

Experiments:
[1] = tested on: TAB113; test: qHTS profiling for inhibitors of Plasmodium falciparum proliferation (AID 504749); further: nearly all actives have a fitted effect of over 60% in size; further: potency means the concentration at half of the fitted maximal effect; conditions: P. falciparum in erythrocytes, SYBR Green DNA, 72 h; series mostly up to 28.7 µM
Outline: (§1)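 Readout was DNA-dye fluorescence from lysed cultures, ex 485/em 535 nm. Parasitized red cells had grown 72 h with compound; data scaled between 0.29 uM artemisinin and DMSO wells and corrected using vehicle-only plates.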

[2] = tested on: TAB165; test: as above; conditions: P. falciparum in erythrocytes, SYBR Green DNA, 72 h; series mostly up to 28.7 µM
Outline: as §1

[3] = tested on: W2; test: as above; conditions: P. falciparum in erythrocytes, SYBR Green DNA, 72 h; series mostly up to 28.7 µM
Outline: as §1

[4] = tested on: CRL-7250; test: Cytotoxic Profiling of Annotated Libraries Using Quantitative High-Throughput Screening (AID 1296008); conditions: Five cell lines viability, CellTiter-Glo ATP luminescence, 48-72 h; max response: active compounds read low; further: nearly all actives have a fitted effect of over 60% in size; further: potency means the concentration at half of the fitted maximal effect; on max response: on the % scale 0 is the no-effect control and ±100 the full control effect
Outline: (§2)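 Cells exposed to compounds for 48 or 72 hr at 37 degrees Celsius. Viability read as ATP-coupled luminescence with CellTiter-Glo after 10 min at room temperature.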

[5] = tested on: HEK293; test: as above; conditions: Five cell lines viability, CellTiter-Glo ATP luminescence, 48-72 h; max response: active compounds read low
Outline: as §2

[6] = tested on: HaCat; test: as above; conditions: Five cell lines viability, CellTiter-Glo ATP luminescence, 48-72 h; max response: active compounds read low
Outline: as §2

[7] = tested on: KB-3-1; test: as above; conditions: Five cell lines viability, CellTiter-Glo ATP luminescence, 48-72 h; max response: active compounds read low
Outline: as §2

[8] = tested on: NIH3T3; test: as above; conditions: Five cell lines viability, CellTiter-Glo ATP luminescence, 48-72 h; max response: active compounds read low
Outline: as §2

[9] = tested on: CRL-7250; test: qHTS assay to identify novel small-molecules to repurpose for Merkel cell carcinoma treatment (AID 1296009); conditions: MCC and control cell lines, CellTiter-Glo viability, 72 h; at 44.8 µM (top of the series) unless noted; further: nearly all actives have a fitted effect of over 60% in size; further: potency means the concentration at half of the fitted maximal effect
Outline: (§3)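 Cells were incubated with compound for 72 hr at 37 degree celsius before CellTiter-Glo addition. Luminescence was normalized with no-cell wells as full cytotoxicity and DMSO as baseline.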

[10] = tested on: HACAT; test: as above; conditions: MCC and control cell lines, CellTiter-Glo viability, 72 h; at 44.8 µM (top of the series) unless noted
Outline: as §3

[11] = tested on: HEK293T; test: as above; conditions: MCC and control cell lines, CellTiter-Glo viability, 72 h; at 44.8 µM (top of the series) unless noted
Outline: as §3

[12] = tested on: MCC-13; test: as above; conditions: MCC and control cell lines, CellTiter-Glo viability, 72 h; series mostly up to 46 µM
Outline: as §3

[13] = tested on: MCC-26; test: as above; conditions: MCC and control cell lines, CellTiter-Glo viability, 72 h; series mostly up to 46 µM
Outline: as §3

[14] = tested on: MKL-1; test: as above; conditions: MCC and control cell lines, CellTiter-Glo viability, 72 h; series mostly up to 46 µM
Outline: as §3

[15] = tested on: MKL-2; test: as above; conditions: MCC and control cell lines, CellTiter-Glo viability, 72 h; series mostly up to 46 µM
Outline: as §3

[16] = tested on: NIH3T3; test: as above; conditions: MCC and control cell lines, CellTiter-Glo viability, 72 h; at 44.8 µM (top of the series) unless noted
Outline: as §3

[17] = tested on: UISO; test: as above; conditions: MCC and control cell lines, CellTiter-Glo viability, 72 h; series mostly up to 46 µM
Outline: as §3

[18] = tested on: WaGa; test: as above; conditions: MCC and control cell lines, CellTiter-Glo viability, 72 h; series mostly up to 46 µM
Outline: as §3

[19] = tested on: C33A; test: Primary qHTS to identify gynecologic anti-cancer compounds using libraries of approved drugs and bioactive compounds (AID 1345084); conditions: Gynecologic cancer cell panel viability, ATPlite luminescence, 48 h; series mostly up to 57.5 µM; further: on the % scale 0 is the no-effect control and ±100 the full control effect; nearly all actives have a fitted effect of over 55% in size
Outline: (§4)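 48 h compound exposure at 37 C, 5% CO2; five-point qHTS. ATPlite luminescence readout of cell ATP.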

[20] = tested on: CAOV3; test: as above; conditions: Gynecologic cancer cell panel viability, ATPlite luminescence, 48 h; series mostly up to 57.5 µM
Outline: as §4

O=[N+]([O-])c1ccc([As](=O)(O)O)cc1
inactive: outcome [4] | outcome [5] | outcome [6] | max response [7] -9.29% | outcome [8] | outcome [9] | outcome [10] | outcome [11] | Potency [12] | Potency [13] | Potency [14] | outcome [16] | Potency [17] | Potency [18] | Potency [19] | Potency [20]
active: Potency [1] 7.08 µM | Potency [2] 5.01 µM | Potency [3] 4.78 µM | Potency [15] 8.41 µM

Clc1ccccc1C(c1ccccc1)(c1ccccc1)n1cccn1
inactive: outcome [4] | max response [5] -5.51% | max response [6] -3.22% | max response [7] 9.15% | outcome [8] | outcome [9] | Potency [12] | Potency [13] | Potency [14] | Potency [15] | outcome [16] | Potency [17] | Potency [18]

O=C1C(I)=CC(=C(c2cc(I)c(O)c(I)c2)c2ccccc2C(=O)O)C=C1I
inactive: outcome [4] | max response [5] -13.3% | outcome [6] | max response [7] -3.52% and 5.85% | outcome [8] | outcome [9] | outcome [10] | Potency [14] | Potency [15] | outcome [16] | Potency [17] | Potency [18] | Potency [19]

CC(C)N[C@@H]1CCn2c(=O)[nH]c3cccc(c32)[C@@H]1O
inactive: outcome [4] | max response [5] 2.71% | max response [6] -2.4% | max response [7] 6.91% | max response [8] -1.8% | outcome [9] | Potency [12] | Potency [13] | Potency [17]

Oc1ccc2c3c1O[C@H]1c4[nH]c5c(c4C[C@@]4(O)[C@@H](C2)N(CC2CC2)CC[C@]314)C[C@@]1(O)[C@H]2Cc3ccc(O)c4c3[C@@]1(CCN2CC1CC1)[C@H]5O4
inactive: outcome [4] | outcome [5] | max response [6] -0.228% | outcome [7] | max response [8] -5.25% | outcome [9] | outcome [11] | Potency [12] | Potency [13] | Potency [14] | Potency [15] | Potency [17] | Potency [18]

O=C(O)COc1ccccc1
inactive: Potency [1] | Potency [2] | Potency [3] | max response [4] 4.33% | max response [5] 2.38% | outcome [6] | max response [7] -13.1% | max response [8] -0.908% | outcome [10] | Potency [12] | Potency [13] | Potency [14] | Potency [15] | Potency [17] | Potency [18] | Potency [19] | Potency [20]

C1=C2CCCN[C@H]2[C@@H]2C[C@H]1[C@@H]1CCCCN1C2
inactive: max response [4] -2.39% | max response [5] 0.094% | outcome [6] | max response [7] 9.36% | outcome [8] | outcome [10] | Potency [12] | Potency [13] | Potency [14] | Potency [15] | outcome [16] | Potency [17] | Potency [18]

CC(=O)Nc1ccc(OC[C@](C)(O)C(=O)Nc2ccc([N+](=O)[O-])c(C(F)(F)F)c2)cc1
inactive: max response [4] -1.8% and -4.07% | max response [5] -11.2% | outcome [5] | max response [6] -8.66% and -10.1% | max response [7] -13.4% and 7.92% | max response [8] 2.34% | outcome [8] | outcome [11] | Potency [12] | Potency [14] | Potency [15] | outcome [16] | Potency [17] | Potency [18] | Potency [19] | Potency [20]

O=C(Oc1ccc([N+](=O)[O-])cc1)N1CCC(C(O)(c2ccc3c(c2)OCO3)c2ccc3c(c2)OCO3)CC1
active: Potency [4] 13.2 µM
inactive: max response [5] -16.1% | max response [6] -5.43% | outcome [6] | max response [7] 5.68% and 6.78% | outcome [8] | outcome [10] | Potency [12] | Potency [13] | Potency [14] | Potency [15] | outcome [16] | Potency [17] | Potency [18] | Potency [19] | Potency [20]

COc1cccc2c1[C@]13CCN(CC4CC4)[C@H](C2)[C@]1(OC)CCC(=O)C3
inactive: outcome [4] | outcome [5] | outcome [6] | max response [7] 7.72% | max response [8] 3.8% | outcome [9] | outcome [10] | outcome [11] | Potency [12] | Potency [14] | Potency [15] | Potency [17] | Potency [18]

COC(=O)[C@@H](N)CCCN=C(N)N[N+](=O)[O-]
inactive: Potency [1] | Potency [2] | Potency [3] | outcome [4] | max response [5] 0.845% | max response [6] -4.22% | max response [7] 9.25% | max response [8] 1.58% | outcome [9] | Potency [12] | Potency [14] | Potency [15] | Potency [17] | Potency [18]

Cc1nc(-c2ccc(-c3ccc(C(=O)N4CCc5cc6c(cc54)C4(CCN(C)CC4)CO6)cc3)c(C)c2)no1
inactive: max response [4] -11.3% | max response [5] 4.59% | outcome [6] | max response [7] 2.18% | max response [8] 1.47% | outcome [10] | Potency [12] | Potency [14] | Potency [15] | Potency [17] | Potency [18]

CC(=O)NCCc1c[nH]c2ccccc12
inactive: max response [4] -10.8% | max response [5] -1.55% | outcome [6] | outcome [7] | outcome [8] | outcome [10] inactive [at 92 µM] | outcome [16] inactive [at 92 µM] | Potency [19] | Potency [20]
